Among all 48,000 compounds or so, about 13,000 (27%) showed an effect of 50% or more. This is one part of the list.
Each compound was assayed on Wolbachia pipientis (assay: Anti-Wolbachia Cell-Based Screen). Conditions: 5 µM.
Type: functional
Design: scale not given: in the data most compounds retested in dose-response had high values

SMILES	Percent Effect
CC(C)C(=O)Nc1ccc(Sc2nncn2C)c(Cl)c1	7.85%
COc1cccc(CNc2c(C)cnc3c2c(=O)n(C)c(=O)n3C)c1	-20.05%
CS(=O)(=O)NCCNC(=O)C1(c2cccc(Cl)c2)CC1	8.855%
O=C(O)[C@H]1C[C@H](C(=O)NC2CC2)CN(Cc2ccc(-c3cc[nH]n3)s2)C1	-5.985%
Cc1cc(C)n(Cc2ccc(C(=O)NCCN3CCOCC3)cc2)n1	0.4084%
c1ccc(-c2noc(CN3CCOC(Cn4cccn4)C3)n2)nc1 (configuration not stated)	10.47%
Cc1cc2n(n1)CC(CNCc1cnn(C)c1)CN2 (configuration not stated)	-3.792%
COc1ccc(Cl)cc1NCC(=O)NCCNc1ncccn1	100.4%
CC(NC(=O)c1cc(N2CCNC2=O)ccc1F)c1ccc(F)cc1 (configuration not stated)	-0.5858%
COc1ccc(OCC(C)NS(C)(=O)=O)cc1 (configuration not stated)	-2.499%
CN(C)CCN1CCO[C@H]2CN(C(=O)c3ccsc3)C[C@H]21.O=C(O)C(F)(F)F.O=C(O)C(F)(F)F	117.2%
COCC(=O)NCC[C@H]1CC(C)(C)Oc2ccc(OC)cc21	109.1%
CCOC(=O)C1CCN(Cc2c(O)ccc3oc4c(c23)CCCC4)CC1	10.57%
CCCC(=O)NC(C)c1nnc2n1CCC2 (configuration not stated)	66.57%
CCN(CC)CC1CN(Cc2c(C)noc2C)Cc2nccn2C1 (configuration not stated)	-2.257%
O=C(CCC1CCCC1)NCc1nnc2ccccn12	1.32%
Cn1ccnc1CN1CCOCC(Cc2ccccn2)C1 (configuration not stated)	-4.289%
Cc1ccc(-c2ccnc(N3CCC4(CCO4)CC3)n2)c(C)n1	1.011%
Cc1ccc(CN2CC[C@@H](N3CCOCC3)[C@@H]2Cc2cccnc2)o1.O=C(O)C(F)(F)F.O=C(O)C(F)(F)F.O=C(O)C(F)(F)F	-6.789%
Cc1noc(C)c1C(=O)N1CCCN(Cc2cscn2)CC1	110.4%
CC(=O)N[C@@H](CC(C)C)C(=O)N1CCC(n2cc(CO)nn2)CC1	-15.95%
CCn1nc(C)c(CCNC(=O)c2cccc(-n3cccn3)c2)c1C	-5.095%
Cc1ccc(=O)n(CC2(O)CCN(Cc3c(F)cccc3F)CC2)n1	89.56%
COc1cccc2c1OCCCN(c1nc(N)nc3c1CCNC3)C2	-2.498%
Clc1cncc(NCc2cccc(OCCN3CCOCC3)c2)n1	2.735%
N#Cc1cn(CCCN2CCc3ccccc32)c(=O)[nH]c1=O	7.257%
Cc1nc(C)n(Cc2cccc(NC(=O)NC(C)(CO)C3CC3)c2)n1 (configuration not stated)	-1.537%
